Hits are enriched below; roughly 2.2% of the tested compounds scored in any of these assays.
M4 PAM = CHRM4 positive allosteric modulation. CHO-K1 hM4/Gqi5, Fluo-8 calcium fluorescence, ACh EC20; 0% = ACh EC20, 100% = maximal ACh. activation, % at 3 µM. 360,000 tested, 0.4% active. AID 624126;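 active = activation above its plate's cutoff, the mean activation of sample wells plus 3 SD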
Target sequence (P08173 whole entry, looked up): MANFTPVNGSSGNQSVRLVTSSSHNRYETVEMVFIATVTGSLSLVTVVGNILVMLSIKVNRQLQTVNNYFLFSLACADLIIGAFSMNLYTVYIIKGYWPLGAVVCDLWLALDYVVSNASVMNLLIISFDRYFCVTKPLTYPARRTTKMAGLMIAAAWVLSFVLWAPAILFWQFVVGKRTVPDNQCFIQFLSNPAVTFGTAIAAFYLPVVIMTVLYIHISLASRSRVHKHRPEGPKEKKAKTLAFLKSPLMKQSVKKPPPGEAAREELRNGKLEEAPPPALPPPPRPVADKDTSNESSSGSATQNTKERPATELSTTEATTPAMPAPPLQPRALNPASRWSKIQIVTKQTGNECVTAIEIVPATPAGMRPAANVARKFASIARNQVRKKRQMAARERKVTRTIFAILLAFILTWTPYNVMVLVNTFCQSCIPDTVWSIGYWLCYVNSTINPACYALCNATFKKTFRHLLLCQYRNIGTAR
CHRM4 agonist = agonists of human muscarinic M4 receptor (CHRM4). activation, % at 3 µM. AID 624127. P08173. 360,000 tested, 0.14% active. CHO-K1 hM4/Gqi5, Fluo-8 calcium fluorescence; vehicle 0%, full acetylcholine response 100%;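 active = activation above the run mean over all test wells plus 3 SD, cut at about 32% in these data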;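 also: peak over basal fluorescence ratio per well then scaled between controls; 0% = DMSO wells and 100% = acetylcholine at EC100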
M1 antag = blocks human M1 muscarinic receptor | P11229 | CHO-K1 hM1, Fluo-8 calcium fluorescence, ACh EC80 antagonist | inhibition, % at 3 µM | 360,000 tested, 1.3% active | AID 588852;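 active = percent inhibition above its own plate's cutoff, namely the mean of that plate's compound wells plus 3 SD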;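 also: peak over basal fluorescence ratio during 140 s after agonist addition; 0% = ACh EC80 plus DMSO and 100% = DMSO alone without agonist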
M1 PAM = potentiates human M1 receptor response to acetylcholine; AID 588819; 360,000 tested, 0.088% active; activation, % at 3 µM; P11229; CHO-K1 hM1, Fluo-8 calcium fluorescence, ACh EC20; 0% = ACh EC20, 100% = maximal ACh; in the data active = activation above about 19%, passing the limit was not always enough
CHRM4 antagonist = blocks acetylcholine activation of human M4 receptor; P08173; CHO-hM4 cells, ACh EC80, Fluo-8 calcium fluorescence; inhibition, % at 3 µM; 360,000 tested, 0.73% active; AID 624125;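 active = inhibition above its plate's cutoff, the mean inhibition of sample wells plus 3 SD, cut at about 27% in these data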;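 also: 0% = acetylcholine EC80 with DMSO and 100% = DMSO without agonist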
CHRM1 agonist = human M1 muscarinic receptor agonism; P11229; CHO-K1 hM1, Fluo-8 calcium fluorescence, agonist mode; 0% DMSO, 100% acetylcholine EC100; activation, % at 3 µM; 360,000 tested, 0.33% active; AID 588814;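 active = activation above the run's mean compound activation plus 3 SD, cut at about 16% in these data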;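 also: peak over basal fluorescence ratio within a 140 s kinetic read after compound addition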
The depositor's hits bear a star.

Screening CCCNC(=O)C1CCC(CNS(=O)(=O)c2cccc3nsnc23)CC1 (configuration not stated) returned M4 PAM 16*, CHRM4 agonist 1, M1 antag -17, M1 PAM 11, CHRM4 antagonist 3 and CHRM1 agonist -3.
Screening CCN(Cc1ccccc1)Cc1ccc(OCc2ccccc2)cc1 returned M4 PAM -13, CHRM4 agonist -2, M1 antag 35*, M1 PAM -24, CHRM4 antagonist 27* and CHRM1 agonist -9.
Cc1nn(-c2ccc(Cl)cc2)c(=O)c2ccccc12 was read as M4 PAM -6, CHRM4 agonist 0, M1 antag 20, M1 PAM -5, CHRM4 antagonist 5 and CHRM1 agonist -3.
Screening O=C(/C=C/c1ccccc1)CC(O)(c1ccccc1)C(F)(F)F (configuration not stated) returned M4 PAM -27, CHRM4 agonist -2, M1 antag 28, M1 PAM -22, CHRM4 antagonist 31* and CHRM1 agonist -9.
O=C(O)COc1ccc(/C=C2\SC(=Nc3ccccc3)N(c3ccccc3)C2=O)cc1 was read as M4 PAM -8, CHRM4 agonist -1, M1 antag -2, M1 PAM 6, CHRM4 antagonist 30* and CHRM1 agonist -5.
Cn1c(C(=O)NCC2CCCO2)cc2c(=O)[nH]c3ccccc3c21 (configuration not stated) was read as M4 PAM 28*, CHRM4 agonist 3, M1 antag -12, M1 PAM 7, CHRM4 antagonist -15 and CHRM1 agonist -1.
Screening OCC1(Cc2ccccc2)CCN(C2CCN(c3ccccc3F)CC2)CC1 returned M4 PAM -24, CHRM4 agonist 27, M1 antag 35*, M1 PAM -21, CHRM4 antagonist -4 and CHRM1 agonist -3.
For COc1ccc(S(=O)(=O)NCC2CCCN(Cc3ccccc3C)C2)cc1 (configuration not stated) the results were M4 PAM -15, CHRM4 agonist 3, M1 antag 25, M1 PAM -21, CHRM4 antagonist 11 and CHRM1 agonist -8.
`CCC(C)Sc1ccc(-c2nc3ccccn3c2NCc2ccccc2)cc1OC` (configuration not stated) gave M4 PAM -6, CHRM4 agonist 14, M1 antag 25, M1 PAM -9, CHRM4 antagonist 29* and CHRM1 agonist -6.
For CCOC(=O)C1CCCN(CC(=O)NC2CC2)C1 (configuration not stated) the results were M4 PAM 1, CHRM4 agonist 1, M1 antag -12, M1 PAM 9, CHRM4 antagonist -8 and CHRM1 agonist 25*.
`OC(CCN1CCCC1)(c1ccccc1)C1CCCCC1` (configuration not stated) gave M4 PAM -17, CHRM4 agonist 1, M1 antag 97*, M1 PAM -26, CHRM4 antagonist 99* and CHRM1 agonist -8.
`O=C(CNCc1cccc(Cl)c1)N1CCc2ccccc2C1` gave M4 PAM 1, CHRM4 agonist 2, M1 antag -11, M1 PAM 7, CHRM4 antagonist -2 and CHRM1 agonist -6.
For CCNC(=S)N1CCN(c2ccc([N+](=O)[O-])cc2)CC1 the results were M4 PAM -4, CHRM4 agonist 5, M1 antag -24, M1 PAM 6, CHRM4 antagonist 5 and CHRM1 agonist 1.
Screening CCc1ccc(N/C(SCc2cccc(F)c2)=C(/C#N)C(=O)NCc2ccco2)cc1 returned M4 PAM -6, CHRM4 agonist 1, M1 antag 12, M1 PAM -5, CHRM4 antagonist 5 and CHRM1 agonist 0.
For C=CC(O)(C#CCN(CC)CC)c1ccccc1 (configuration not stated) the results were M4 PAM -15, CHRM4 agonist 1, M1 antag 38*, M1 PAM -18, CHRM4 antagonist 12 and CHRM1 agonist -4.

Bioassay records: PubChem, The Scripps Research Institute Molecular Screening Center
